From PubChem BioAssay
Sampled rows, rich in hits. Any-hit rate of the full collection: about 0.81%.
NCOA3 inh: human NCOA3 inhibition | 0.17% of 360,000 active | inhibition, % at 3.6 µM | AID 588352 | HEK293 GAL4-SRC3 luciferase reporter, luminescence;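 active = inhibition above a per-campaign cutoff, the mean of all compounds plus 3 SD, cut at about 60% in these data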;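 also: higher means less SRC3-driven luciferase light from the GAL4 reporter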
SRC2 inh: inhibits human steroid receptor coactivator 2; HEK293 GAL4-SRC2 luciferase reporter, luminescence; inhibition, % at 9 µM; Q15596; 0.17% of 370,000 active;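 active = inhibition above the mean inhibition of all tested compounds plus 3 SD, set per campaign, cut at about 52% in these data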
NR5A2 inv ag: inverse agonists of human LRH-1 (NR5A2) | O00482 | HEK293T StAR-luciferase reporter, LRH-1 transfected, 24 h | inhibition, % at 3.6 µM | 0.13% of 360,000 active | AID 602396;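 active = inhibition above the mean inhibition of all tested compounds plus 3 SD, cut at about 73% in these data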
NR2F2 inh: NR2F2 (human) inhibition, primary screen; P24468; HEK293T NGFI-A luciferase reporter, luminescence; inhibition, % at 8.6 µM; 0.7% of 370,000 active; AID 686940;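 active = inhibition above a per-plate cutoff, mean inhibition of test wells between control levels plus 3 SD, cut at about 38% in these data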;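 also: cells cotransfected with COUP-TFII expression vector driving the NGFI-A reporter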
Target sequence (P24468 whole entry, looked up): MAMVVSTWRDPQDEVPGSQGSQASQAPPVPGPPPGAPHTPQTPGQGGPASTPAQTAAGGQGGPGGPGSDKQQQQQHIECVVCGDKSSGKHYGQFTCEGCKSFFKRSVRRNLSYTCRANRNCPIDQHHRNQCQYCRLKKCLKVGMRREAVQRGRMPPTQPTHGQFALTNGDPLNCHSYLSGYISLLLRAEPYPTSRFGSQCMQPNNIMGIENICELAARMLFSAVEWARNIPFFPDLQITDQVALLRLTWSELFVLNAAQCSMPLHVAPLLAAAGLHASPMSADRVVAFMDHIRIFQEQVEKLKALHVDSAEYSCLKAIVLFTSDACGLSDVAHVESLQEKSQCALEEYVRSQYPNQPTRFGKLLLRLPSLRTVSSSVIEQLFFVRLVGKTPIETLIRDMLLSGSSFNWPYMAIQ
SRC1 inh: inhibitors of human steroid receptor coactivator 1 (SRC1); Q15788; HEK293 GAL4-SRC1 luciferase reporter, luminescence; inhibition, % at 3.6 µM; 0.12% of 360,000 active;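 active = inhibition above the campaign mean plus 3 SD, with each screening campaign given its own cutoff, cut at about 60% in these data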
VP16 Luc counter: counter-screen for COUP-TFII antagonists: inhibitors of VP16. HEK293 Gal4-VP16 luciferase reporter, luminescence. shares compounds with NR2F2 inh. AID 687007. inhibition, % at 8.5 µM. 25% of 2,500 active; in the data active = inhibition above about 13%
COUP-TFII conf: COUP-TFII (NR2F2) inhibition, confirmation assay. AID 687008. inhibition, % at 8.5 µM. HEK293 NGFI-A luciferase reporter, luminescence. shares compounds with NR2F2 inh. 45% of 2,500 active;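 active = mean inhibition over three repeats above a set limit taken from the earlier primary screen, cut at about 38% in these data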
Large screens that a line does not name were inactive (follow-up assays come after a bar, where shown); ! = not confirmed by another sample.

Cc1nc2ncnn2c(N2CCN(c3cccc(C(F)(F)F)c3)CC2)c1C	NR2F2 inh 43.5 | VP16 Luc counter inactive | COUP-TFII conf inactive
CCC(=O)N1CCN(c2ccc(NC(=O)c3cc4ccccc4o3)cc2Cl)CC1	NR2F2 inh 44 | VP16 Luc counter inactive | COUP-TFII conf inactive
Cc1cc(C)c(S(=O)(=O)N2CCN(C(=O)C3CCCO3)CC2)c(C)c1 (centres undefined)	none
CN(C)S(=O)(=O)c1cccc(C(=O)NC2CCCc3ccccc32)c1 (centres undefined)	none
Cc1noc(C)c1COc1ccccc1C(=O)N(C)Cc1ccc(C(C)(C)C)cc1	NR2F2 inh 41 | VP16 Luc counter inactive | COUP-TFII conf inactive
Cc1c(C(C)C)c(=O)n(-c2ccc(S(=O)(=O)NC3CCCCC3)cc2)n1C	NR2F2 inh 62.1 | VP16 Luc counter inactive | COUP-TFII conf 38.6
COc1ccc(N2CCN(C(=O)CCCCCn3c(=S)[nH]c4cc5c(cc4c3=O)OCO5)CC2)cc1	none (no result: SRC2 inh, NR2F2 inh)
CCC1CCCCN1C(=O)n1ncc(C(O)(c2ccccc2)c2ccccc2)n1 (centres undefined)	NR2F2 inh 49.9 (no result: NCOA3 inh, SRC2 inh, NR5A2 inv ag, SRC1 inh) | VP16 Luc counter inactive | COUP-TFII conf 42.7!
Cc1ccc(Oc2ccc(C(=O)NCc3ccncc3)cc2)cc1	NR2F2 inh 74.0 | VP16 Luc counter inactive | COUP-TFII conf 41.3
Cc1ccc2[nH]c3c(NCc4ccccc4)ncnc3c2c1	NR2F2 inh 48 (no result: NCOA3 inh, NR5A2 inv ag, SRC1 inh) | VP16 Luc counter inactive | COUP-TFII conf inactive
Clc1ccccc1C1=Nn2c(nnc2-c2ccncc2)SC1	NCOA3 inh 65.7, SRC2 inh 53.9, NR2F2 inh 40.1 | VP16 Luc counter inactive | COUP-TFII conf inactive
COc1ccc(NC(=O)c2ccc(S(=O)(=O)N(C)c3ccccc3)cc2)cn1	NR2F2 inh 41.1 | VP16 Luc counter inactive | COUP-TFII conf inactive
COc1cccc(Nc2ncnc3ccccc23)c1	none
Cc1ccc(C(=O)N/C(=C\c2ccco2)C(=O)NCCCn2ccnc2)cc1	none
O=C(c1ccc(Cl)c(Cl)c1)N1CCN(c2ccnc3cc(Cl)ccc23)CC1	NR2F2 inh 54 (no result: NCOA3 inh, SRC2 inh, NR5A2 inv ag, SRC1 inh) | VP16 Luc counter inactive | COUP-TFII conf inactive
O=C(Nc1ccc(N2CCN(C(=O)c3ccccc3)CC2)c(Cl)c1)c1ccco1	none
O=C(Nc1nc(-c2ccccc2)cs1)c1ccc(S(=O)(=O)N2CCc3ccccc32)cc1	NR2F2 inh 50.7 | VP16 Luc counter inactive | COUP-TFII conf inactive
Fc1ccc(NCc2n[nH]c(=S)n2Cc2ccccc2)cc1	none
CS(=O)(=O)N(CC(=O)N1CCN(Cc2ccc3c(c2)OCO3)CC1)Cc1ccc(Cl)cc1	NR2F2 inh 39.9 | VP16 Luc counter inactive | COUP-TFII conf inactive
CN(c1ccccc1)S(=O)(=O)c1ccc(C(=O)Nc2cccc(S(=O)(=O)N3CCOCC3)c2)cc1	NR2F2 inh 56 | VP16 Luc counter inactive | COUP-TFII conf 43
CC#CCOCC1CN(C)C(=O)O1 (centres undefined)	none
Cc1cccc(C)c1NC(=O)c1cc(S(=O)(=O)N2CCc3ccccc32)cn1C	none
CCc1ccc(C(=O)Nc2nc3ccccc3[nH]2)cc1	SRC2 inh 68.2, NR2F2 inh 74.5 | VP16 Luc counter inactive | COUP-TFII conf inactive
CN(C)c1ccc(Nc2ncnc3ccc(Br)cc23)cc1	NR2F2 inh 38.2 | VP16 Luc counter inactive | COUP-TFII conf inactive
CCCCN(CCCNC(=O)Cn1ncc2ccsc2c1=O)Cc1ccccc1	none
COc1ccc(-c2cc(N)n(S(=O)(=O)c3ccc(F)cc3)n2)cc1OC	NR2F2 inh 46 | VP16 Luc counter inactive | COUP-TFII conf inactive
CC(=O)Nc1ccc(NC(=O)C(C)NC(C)c2cccc3ccccc23)cc1 (centres undefined)	none
CCCN1CCc2c(sc(NC(=O)CCS(=O)(=O)c3ccccc3)c2C(N)=O)C1	none
CCCCCCCCCCCCCCCC[N+](C)(C)CC	none
C(=Cc1nc2ccccc2o1)c1ccc2c(c1)OCO2	none
O=C(NCc1ccccn1)C(=O)NCC1OCCN1S(=O)(=O)c1ccc(Cl)cc1 (centres undefined)	none
C=CCn1c(SCC(=O)c2c(N)n(C3CC3)c(=O)[nH]c2=O)nnc1-c1ccc(OC)cc1	none
CCOc1ccc(N2C(=O)CC(Sc3nc4ccc(OCC)cc4s3)C2=O)cc1 (centres undefined)	none
Nc1nc(F)nc2c1ncn2[C@@H]1O[C@H](CO)[C@@H](O)[C@H]1O	NCOA3 inh 92.4, SRC2 inh 69.0, NR5A2 inv ag 101.9, NR2F2 inh 81.8, SRC1 inh 88.2 | VP16 Luc counter 54.7 | COUP-TFII conf 65.4
Nc1c(S(=O)(=O)O)cc(NC(=O)c2ccccc2)c2c1C(=O)c1ccccc1C2=O	none (no result: SRC2 inh, NR2F2 inh)
C=CCC1(CC=C)CCCN1C(=O)c1cc(COc2cncc(Cl)c2)on1	NR2F2 inh 48 | VP16 Luc counter inactive | COUP-TFII conf inactive
CCOc1ccc(C(=O)Cc2ccccc2)cc1	none
O=S(=O)(c1ccccc1)N1CCC(O)(CSc2ccc(Cl)cc2)CC1	NR2F2 inh 53.9 | VP16 Luc counter inactive | COUP-TFII conf inactive
CCN1N=C(C)C=C(c2ccccc2)n2c1nc1ccccc12	none
c1ccc(-c2ccc(C3=Nn4c(nnc4-c4ccncc4)SC3)cc2)cc1	none (no result: NCOA3 inh, NR5A2 inv ag, SRC1 inh)
CC(C)OC(=O)CCCCCN1C(=O)CSC1=S	none
Cc1c(C(=O)NCc2ccc(C(F)(F)F)cc2)sc(=O)n1Cc1ccc(S(=O)(=O)N(C)C)cc1	NR2F2 inh 41.9 | VP16 Luc counter inactive | COUP-TFII conf inactive
Cc1nc(NCCc2cnc[nH]2)c2oc3ccccc3c2n1	none
O=C(O)c1ccc(S(=O)(=O)N2CCCc3ccccc32)cc1	none
c1ccc2cc3[nH]c(CNc4nc(N5CCOCC5)nc5c4ncn5-c4ccsc4)nc3cc2c1	NR2F2 inh 63.3 (no result: NCOA3 inh, SRC2 inh, NR5A2 inv ag, SRC1 inh) | VP16 Luc counter inactive | COUP-TFII conf 41.7
CC#CC[N+](C)(C)CCCCCCCCCCCC	NR2F2 inh 44 | VP16 Luc counter inactive | COUP-TFII conf inactive
COc1ccc(CNC(=O)c2sc(=O)n(Cc3ccc(C)cc3)c2C)cc1	none
CCN1/C(=C/c2ccc3cc(C)cc(C)c3[n+]2CC)Sc2cc(C)ccc21	NR2F2 inh 65.8 | VP16 Luc counter 23.0 | COUP-TFII conf 69.0
CC(=O)NC(=S)Nc1ccc(NC(=O)COc2ccc(Cl)cc2Cl)cc1	none
O=c1c2[nH]c3ccccc3c2ncn1CCC1=CCCCC1	none
CC(=O)c1c(C)[nH]c(C(=O)C(C)Sc2nnc(NC3CC3)s2)c1C (centres undefined)	NR2F2 inh 37.5 | VP16 Luc counter inactive | COUP-TFII conf inactive
Cc1nc2ccc(NC(=O)c3ccc(S(=O)(=O)N(C)c4ccccc4)cc3)cc2s1	NR2F2 inh 49.1 | VP16 Luc counter inactive | COUP-TFII conf inactive
